The panel holds about 83,000 compounds, 20% with a hit somewhere; the sample as a whole holds those more often.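 Compound tested at a single concentration for 48 hours in 96-well plates; a percent growth value below 10 was scored as active.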 Unmarked numbers belong to inactive results. Activity calls are given as the source filed them.

Among the test systems are T-47D breast; BT-549 breast; MDA-MB-435 melanoma; SW-620 colon; MCF7 breast; HCT-116 colon; HCC-2998 colon; KM12 colon.
What all share (assay): NCI-60 one-dose screen, 48 h (100 = growth as untreated, 0 = no growth, -100 = all killed)
Conditions in all cases: 10 µM unless noted

Regarding `Cc1cc(NS(=O)(=O)c2ccc(-c3cnc(C4CC4)o3)cc2)ccc1I`, the growth in the test with T-47D breast was 32.5%; with BT-549 breast, 36%; in the test with MDA-MB-435 melanoma, 3.85% (active); in the test with SW-620 colon, 25.5%; in the test on MCF7 breast, 25.4%; with HCT-116 colon, 28.3%. The growth in the test with HCC-2998 colon was 63.8%; in the test on KM12 colon it was 27.4%.

As to `Nc1nc(N)c2c(n1)NC(c1ccc(Cl)cc1)CC(c1ccc(Nc3nc(NCCO)nc(Nc4ccc(Cl)cc4)n3)cc1)=N2` (centres undefined), the growth is 51.9% with T-47D breast; 58.3% in the test with BT-549 breast; 5.23% (active) with MDA-MB-435 melanoma; -36.2% (active) with SW-620 colon; -75.1% (active) in the test on MCF7 breast; -84.8% (active) with HCT-116 colon. The growth in the test with HCC-2998 colon is 18.6%; in the test on KM12 colon, 11.5%.

Take `Cc1ccccc1/C=C/c1nn2c(-c3ccoc3C)nnc2s1`: the growth with T-47D breast was 90.5%; in the test on BT-549 breast it was 111%; with MDA-MB-435 melanoma, 96.3%; in the test on SW-620 colon, 104%; in the test with MCF7 breast it was 83.9%; with HCT-116 colon, 106%. Moreover, the growth in the test on HCC-2998 colon was 108%; with KM12 colon, 105%.

Take `O=C(O)CNS(=O)(=O)c1ccc(Oc2ccc(S(=O)(=O)NCC(=O)O)cc2)cc1`: the growth was 95.5% with T-47D breast; 115% in the test on BT-549 breast; 106% in the test with MDA-MB-435 melanoma; 102% in the test with SW-620 colon; 93.2% in the test on MCF7 breast; 103% with HCT-116 colon. In addition, the growth was 105% in the test with HCC-2998 colon and 98.4% in the test with KM12 colon.

With `Oc1ccccc1-c1nnc(SCc2ccc(O)c3ncccc23)n1-c1ccccc1`, the growth in the test on T-47D breast was 6.93% (active); with BT-549 breast, 25.2%; in the test with MDA-MB-435 melanoma, 14.4%; in the test with SW-620 colon, 14.9%; in the test with MCF7 breast, 3.11% (active); in the test on HCT-116 colon, 12.6%. Moreover, the results for the growth in the test with HCC-2998 colon and in the test on KM12 colon were 29% and 15.4%, respectively.

For `O=C(CCCCCCN1CC(=O)N2[C@@H](c3cc(F)cc(F)c3)c3[nH]c4ccccc4c3C[C@H]2C1=O)NO`, the growth with T-47D breast is 30.6%; in the test on BT-549 breast, 98.6%; in the test with MDA-MB-435 melanoma it was 47.9%; with SW-620 colon it was 46.9%; in the test with MCF7 breast, 52%; with HCT-116 colon, 27.3%. Besides, the growth in the test with HCC-2998 colon was 82.4%; with KM12 colon, 69.7%.

Consider `N#C/C(=C\c1ccc(-c2ccc(F)cc2)o1)C(=O)Nc1ncc(Cc2ccc(Cl)cc2Cl)s1`, for which the growth in the test with T-47D breast was -5.01% (active); in the test on BT-549 breast it was -15.8% (active); in the test with MDA-MB-435 melanoma, -20.4% (active); with SW-620 colon it was -67.1% (active); with MCF7 breast it was -5.46% (active); in the test on HCT-116 colon, -61.4% (active). Moreover, the growth was 79.8% in the test with HCC-2998 colon and 13.4% with KM12 colon.

`C(=C(\C1=NCCN1)n1cnc2ccccc21)/c1ccc2ccccc2c1`: the growth in the test with T-47D breast was 57.1%; with BT-549 breast, 48.5%; with MDA-MB-435 melanoma, 25.7%; in the test with SW-620 colon, 67.9%; in the test with MCF7 breast, 30.4%; with HCT-116 colon, 67.1%. Moreover, the growth is 71.5% with HCC-2998 colon and 69.2% in the test on KM12 colon.

For `COc1cc(/C=N/n2cnc3oc(-c4ccccc4)cc3c2=N)cc(CN2CCCCC2)c1O`, the growth in the test with T-47D breast was -33.1% (active); in the test with BT-549 breast, -55.4% (active); in the test on MDA-MB-435 melanoma, -91.8% (active); with SW-620 colon, -70% (active); in the test on MCF7 breast, -80.5% (active); in the test with HCT-116 colon, -89.1% (active). For the same compound, the growth was -46.8% (active) in the test with HCC-2998 colon and -72.6% (active) in the test on KM12 colon.

`NNC(=O)c1sc2nc(-c3cnccn3)cc(-c3cccs3)c2c1N`: the growth was 86.4% in the test with T-47D breast; 101% in the test on BT-549 breast; 100% in the test with MDA-MB-435 melanoma; 110% in the test with SW-620 colon; 84.6% with MCF7 breast; 99.3% in the test on HCT-116 colon. Also, the growth in the test with HCC-2998 colon is 100%; in the test on KM12 colon, 92.6%.

On to `COc1cnc2c(c1)C(=O)c1c-2n(CCCNCC2CC2)c(=O)c2cc(F)ccc12`, for which the growth in the test with T-47D breast is -21.2% (active); with BT-549 breast, -0.964% (active); in the test on MDA-MB-435 melanoma it was 10%; with SW-620 colon, -29.6% (active); with MCF7 breast it was -8.09% (active); in the test with HCT-116 colon, -79.7% (active). The growth is -41% (active) with HCC-2998 colon and -8.57% (active) in the test on KM12 colon.

Consider `O=C(c1ccc(O)cc1)[C@@H]1[C@@H]2CCCN2[C@@]2(C(=O)N(C(=O)c3ccc(F)cc3)c3ccccc32)[C@H]1c1ccc(F)cc1`, for which the growth in the test on T-47D breast was 89%; in the test with BT-549 breast, 98.5%; with MDA-MB-435 melanoma, 88.1%; in the test with SW-620 colon, 113%; with MCF7 breast, 86.3%; in the test with HCT-116 colon, 91.4%. Also, the growth in the test on HCC-2998 colon was 108%; in the test with KM12 colon, 100%.

As for `CCn1c2ccc(/C=N/NS(=O)(=O)CCN(C)C)cc2c2cc(/C=N/NS(=O)(=O)CCN(C)C)ccc21`, the growth in the test on T-47D breast is 102%; in the test with BT-549 breast, 99.1%; with MDA-MB-435 melanoma, 96.9%; with SW-620 colon, 90.8%; with MCF7 breast, 89.4%; with HCT-116 colon it was 99.4%. In addition, the growth in the test with HCC-2998 colon was 104%; with KM12 colon, 106%.

The values above are taken from PubChem BioAssay (NCI).
